Measured values: PubChem BioAssay AID1159580 (chemical genetic matrix, 2015)
The campaign covered roughly 5,500 compounds. About 2,000 (36%) were called active. Not shown: some 18% with an inconclusive outcome. Rule as the data show it: active = normalized growth mostly below about 0.91 (no sharp cut-off); inconclusive = no clear call, values can overlap the other calls; inactive = mostly above about 0.92. The list shows a part of the results.

Test: chemical genetic growth profiling, strain panel (AID 1159580);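 also: tested at 20 µM; growth read once vehicle control cultures reached saturation at 30 °C; 1 = growth at the plate median or of vehicle wells; lower values mean less growth of the strain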
Conditions: S. cerevisiae deletion strains, growth OD

Measured: normalized growth

COc1ccc2c(c1)c(CC(=O)O)c(C)n2Cc1ccc(F)cc1
inactive: locus YAL040C, strain CLN3, hits give low values 0.985 | locus YCL061C, strain MRC1 (second series), hits give low values 1.01 | locus YDR363W, strain ESC2, hits give low values 1 | locus YER002W, strain NOP16, hits give low values 0.999 | locus YGR078C, strain PAC10, hits give low values 1.01 | locus YMR307W, strain GAS1, hits give low values 0.99 | locus YNL128W, strain TEP1, hits give low values 0.993 | locus YNL175C, strain NOP13, hits give low values 1 | locus YNL197C, strain WHI3, hits give low values 0.991 | locus YNL224C, strain SQS1, hits give low values 0.985 | locus YNL322C, strain KRE1, hits give low values 1.01 | locus YOR083W, strain WHI5 (second series), hits give low values 1.02 | locus YPL055C, strain LGE1, hits give low values 1.01 | locus YPL241C, strain CIN2, hits give low values 1.01
